The supplement of paper PMC10849652
Of roughly 8,800 targets only a part is listed; those with a hit were picked by preference. About 0.5% of all pairs of compound and target were hits. Values without a mark were called inactive.

How the values were obtained:
Test in all cases: log2 fold change, soluble protein after heating vs DMSO (PISA); higher = thermal stabilisation; K562 lysate, 10 uM; active = over 0.2 and 3.5 SD of the protein, either way, in both replicates (recomputed)
vemurafenib = compound: CCCS(=O)(=O)Nc1ccc(F)c(C(=O)c2c[nH]c3ncc(-c4ccc(Cl)cc4)cc23)c1F [vemurafenib]
In short: (§1)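 Thermal stability, expressed as log-two fold change relative to solvent controls, is given from duplicates. Crude K562 extract in PBS pH 7.4 with 1 mM MgCl2, at 1 mg/mL protein, was treated with 10 μM compound for 30 min and heated in aliquots for 3 min across 48°C-58°C. After pooling, adjustment to 0.5% NP-40 at 4°C and centrifugation at 21,000xg for 90 min, supernatant protein was measured by TMTpro 16plex LC-MS/MS with channel sums equalised.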

[1] = compound: CCCS(=O)(=O)Nc1ccc(F)c(C(=O)c2c[nH]c3ncc(Cl)cc23)c1F
In short: as §1

barasertib = compound: CCN(CCCOc1ccc2c(Nc3cc(CC(=O)Nc4cccc(F)c4)[nH]n3)ncnc2c1)CCOP(=O)(O)O [barasertib]
In short: as §1

[2] = compound: CC[C@@H]1C(=O)N(C)c2cnc(Nc3ccc(C(=O)NC4CCN(C)CC4)cc3OC)nc2N1C1CCCC1
In short: as §1

volasertib = compound: CC[C@@H]1C(=O)N(C)c2cnc(Nc3ccc(C(=O)N[C@H]4CC[C@H](N5CCN(CC6CC6)CC5)CC4)cc3OC)nc2N1C(C)C [volasertib]
In short: as §1

[3] = compound: CCn1c(C(=O)N(C2CC2)C2CC2)cc2c3c(ncn3C)c(Nc3cc(C)n(C)n3)nc21
In short: as §1

[4] = compound: CCn1cc(-c2ccnc3[nH]c(-c4cccc(CN(C)C)c4)cc23)c(-c2ccc(NC(=O)N(C)C)cc2)n1
In short: as §1

[5] = compound: CN1CCC(CNc2ccc3ncc(-c4cccc(OC(F)(F)F)c4)n3n2)CC1
In short: as §1

saracatinib = compound: CN1CCN(CCOc2cc(OC3CCOCC3)c3c(Nc4c(Cl)ccc5c4OCO5)ncnc3c2)CC1 [saracatinib]
In short: as §1

sotrastaurin = compound: CN1CCN(c2nc(C3=C(c4c[nH]c5ccccc45)C(=O)NC3=O)c3ccccc3n2)CC1 [sotrastaurin]
In short: as §1

alvocidib = compound: CN1CC[C@H](c2c(O)cc(O)c3c(=O)cc(-c4ccccc4Cl)oc23)[C@H](O)C1 [alvocidib]
In short: as §1

Tubastatin A = compound: CN1CCc2c(c3ccccc3n2Cc2ccc(C(=O)NO)cc2)C1 [Tubastatin A]
In short: as §1

[6] = compound: CNC(=O)C1=CC=CC=C1NC2=NC(=NC=C2Cl)NC3=C(C=C(C=C3)N4CCOCC4)OC
In short: as §1

defactinib = compound: CNC(=O)c1ccc(Nc2ncc(C(F)(F)F)c(NCc3nccnc3N(C)S(C)(=O)=O)n2)cc1 [defactinib]
In short: as §1

[7] = compound: CNc1nc(-c2ccc3c(N)n[nH]c3c2)cc(N2C[C@@H](C(=O)NC3CCCCC3)CC[C@H]2C)n1
In short: as §1

encorafenib = compound: COC(=O)N[C@@H](C)CNc1nccc(-c2cn(C(C)C)nc2-c2cc(Cl)cc(NS(C)(=O)=O)c2F)n1 [encorafenib]
In short: as §1

[8] = compound: COC(=O)[C@H](CCSC)NC(=O)C1=C(C=C(C=C1)NC[C@H](CS)N)C2=CC=CC=C2
In short: as §1

alisertib = compound: COc1cc(Nc2ncc3c(n2)-c2ccc(Cl)cc2C(c2c(F)cccc2OC)=NC3)ccc1C(=O)O [alisertib]
In short: as §1

[9] = compound: COc1cc2nc(-c3cc(F)ccc3O)nc(N[C@@H]3CNC[C@H]3C(C)(C)O)c2cc1OC
In short: as §1

gefitinib = compound: COc1cc2ncnc(Nc3ccc(F)c(Cl)c3)c2cc1OCCCN1CCOCC1 [gefitinib]
In short: as §1

Sequence of UniProt Q9Y3Z3 (Q9Y3Z3 whole entry, looked up): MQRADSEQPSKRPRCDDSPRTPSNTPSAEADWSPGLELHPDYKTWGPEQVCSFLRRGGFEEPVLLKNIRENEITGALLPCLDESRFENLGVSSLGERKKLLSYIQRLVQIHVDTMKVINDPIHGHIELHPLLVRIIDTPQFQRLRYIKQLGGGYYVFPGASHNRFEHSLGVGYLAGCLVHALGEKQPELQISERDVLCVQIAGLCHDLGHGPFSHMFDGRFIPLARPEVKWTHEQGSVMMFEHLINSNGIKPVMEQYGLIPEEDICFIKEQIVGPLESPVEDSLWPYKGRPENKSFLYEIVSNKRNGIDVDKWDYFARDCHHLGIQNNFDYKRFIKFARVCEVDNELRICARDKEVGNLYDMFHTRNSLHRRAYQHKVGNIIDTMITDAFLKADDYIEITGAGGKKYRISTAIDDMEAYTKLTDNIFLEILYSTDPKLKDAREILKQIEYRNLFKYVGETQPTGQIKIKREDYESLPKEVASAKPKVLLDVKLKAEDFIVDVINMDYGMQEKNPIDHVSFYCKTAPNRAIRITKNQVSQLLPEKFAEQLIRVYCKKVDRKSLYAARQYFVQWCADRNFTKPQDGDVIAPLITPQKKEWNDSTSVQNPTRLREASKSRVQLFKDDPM
Sequence of UniProt P31040 (P31040 whole entry, looked up): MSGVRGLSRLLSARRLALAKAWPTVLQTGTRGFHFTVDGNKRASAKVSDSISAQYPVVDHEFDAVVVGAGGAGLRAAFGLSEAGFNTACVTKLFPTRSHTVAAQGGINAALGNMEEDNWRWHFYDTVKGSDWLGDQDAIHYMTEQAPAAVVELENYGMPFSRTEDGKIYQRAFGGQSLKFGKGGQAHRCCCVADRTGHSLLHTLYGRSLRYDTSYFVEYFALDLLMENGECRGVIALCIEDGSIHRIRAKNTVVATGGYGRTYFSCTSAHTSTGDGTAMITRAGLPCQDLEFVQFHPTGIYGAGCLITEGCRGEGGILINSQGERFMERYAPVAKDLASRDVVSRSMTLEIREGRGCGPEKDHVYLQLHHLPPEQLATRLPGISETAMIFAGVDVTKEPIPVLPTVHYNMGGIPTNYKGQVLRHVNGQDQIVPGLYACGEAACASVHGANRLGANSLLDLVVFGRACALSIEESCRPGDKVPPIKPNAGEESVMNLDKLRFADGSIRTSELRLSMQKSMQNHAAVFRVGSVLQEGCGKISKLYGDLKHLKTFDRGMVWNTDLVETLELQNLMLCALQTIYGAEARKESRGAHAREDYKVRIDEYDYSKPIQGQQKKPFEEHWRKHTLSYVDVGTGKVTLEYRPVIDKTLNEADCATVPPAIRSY
Sequence of UniProt Q15283 (Q15283 whole entry, looked up): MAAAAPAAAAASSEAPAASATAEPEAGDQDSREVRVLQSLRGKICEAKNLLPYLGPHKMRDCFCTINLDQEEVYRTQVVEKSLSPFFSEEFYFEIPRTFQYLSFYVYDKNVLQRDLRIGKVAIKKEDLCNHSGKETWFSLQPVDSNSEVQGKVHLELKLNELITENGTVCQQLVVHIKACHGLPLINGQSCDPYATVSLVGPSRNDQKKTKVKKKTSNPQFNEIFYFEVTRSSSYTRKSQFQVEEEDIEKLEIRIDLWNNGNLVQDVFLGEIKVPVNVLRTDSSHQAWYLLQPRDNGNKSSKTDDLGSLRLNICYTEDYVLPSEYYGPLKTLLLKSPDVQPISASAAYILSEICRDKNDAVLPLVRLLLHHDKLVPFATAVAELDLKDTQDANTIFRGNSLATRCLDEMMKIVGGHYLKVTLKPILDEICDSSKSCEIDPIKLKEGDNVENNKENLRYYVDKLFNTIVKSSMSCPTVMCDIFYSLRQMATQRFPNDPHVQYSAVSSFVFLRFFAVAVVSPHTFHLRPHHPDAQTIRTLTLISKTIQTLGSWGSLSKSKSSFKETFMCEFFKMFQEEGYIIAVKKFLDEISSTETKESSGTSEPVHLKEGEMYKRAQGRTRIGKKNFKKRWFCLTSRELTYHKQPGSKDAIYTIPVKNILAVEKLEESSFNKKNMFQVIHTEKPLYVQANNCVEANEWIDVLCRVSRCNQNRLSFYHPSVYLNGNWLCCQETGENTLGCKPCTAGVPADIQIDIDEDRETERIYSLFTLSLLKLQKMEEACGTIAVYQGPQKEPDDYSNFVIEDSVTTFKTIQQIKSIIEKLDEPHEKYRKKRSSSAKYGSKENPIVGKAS
Sequence of UniProt P47736 (P47736 whole entry, looked up): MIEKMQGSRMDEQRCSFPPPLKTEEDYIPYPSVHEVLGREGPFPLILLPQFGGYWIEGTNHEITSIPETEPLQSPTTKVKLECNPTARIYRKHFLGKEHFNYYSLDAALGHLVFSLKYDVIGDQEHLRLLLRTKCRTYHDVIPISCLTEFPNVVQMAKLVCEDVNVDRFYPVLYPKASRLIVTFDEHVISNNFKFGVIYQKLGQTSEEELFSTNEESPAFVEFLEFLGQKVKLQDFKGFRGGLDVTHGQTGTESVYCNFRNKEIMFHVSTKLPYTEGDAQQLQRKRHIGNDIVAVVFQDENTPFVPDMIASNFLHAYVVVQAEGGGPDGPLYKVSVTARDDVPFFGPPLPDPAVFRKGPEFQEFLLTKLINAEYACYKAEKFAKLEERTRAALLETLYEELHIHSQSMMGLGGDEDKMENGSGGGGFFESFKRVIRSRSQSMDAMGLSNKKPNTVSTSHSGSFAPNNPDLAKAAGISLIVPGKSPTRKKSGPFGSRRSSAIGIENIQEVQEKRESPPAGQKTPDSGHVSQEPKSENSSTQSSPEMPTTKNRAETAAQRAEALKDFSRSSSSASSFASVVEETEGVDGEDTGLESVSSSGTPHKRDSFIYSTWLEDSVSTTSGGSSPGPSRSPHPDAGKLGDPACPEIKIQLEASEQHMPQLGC
Sequence of UniProt Q8WWV3 (Q8WWV3 whole entry, looked up): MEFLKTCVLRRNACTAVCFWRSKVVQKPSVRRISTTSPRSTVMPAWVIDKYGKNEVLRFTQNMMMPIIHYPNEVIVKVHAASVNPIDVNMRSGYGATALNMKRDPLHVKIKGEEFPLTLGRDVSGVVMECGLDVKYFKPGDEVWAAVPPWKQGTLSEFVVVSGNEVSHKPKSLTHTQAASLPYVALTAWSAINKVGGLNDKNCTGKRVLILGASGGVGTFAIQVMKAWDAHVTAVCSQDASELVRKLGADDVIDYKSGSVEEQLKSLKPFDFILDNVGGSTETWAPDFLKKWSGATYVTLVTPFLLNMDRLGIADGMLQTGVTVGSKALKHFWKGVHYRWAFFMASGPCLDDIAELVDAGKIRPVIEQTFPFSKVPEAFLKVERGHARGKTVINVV
Sequence of UniProt Q6UVJ0 (Q6UVJ0 whole entry, looked up): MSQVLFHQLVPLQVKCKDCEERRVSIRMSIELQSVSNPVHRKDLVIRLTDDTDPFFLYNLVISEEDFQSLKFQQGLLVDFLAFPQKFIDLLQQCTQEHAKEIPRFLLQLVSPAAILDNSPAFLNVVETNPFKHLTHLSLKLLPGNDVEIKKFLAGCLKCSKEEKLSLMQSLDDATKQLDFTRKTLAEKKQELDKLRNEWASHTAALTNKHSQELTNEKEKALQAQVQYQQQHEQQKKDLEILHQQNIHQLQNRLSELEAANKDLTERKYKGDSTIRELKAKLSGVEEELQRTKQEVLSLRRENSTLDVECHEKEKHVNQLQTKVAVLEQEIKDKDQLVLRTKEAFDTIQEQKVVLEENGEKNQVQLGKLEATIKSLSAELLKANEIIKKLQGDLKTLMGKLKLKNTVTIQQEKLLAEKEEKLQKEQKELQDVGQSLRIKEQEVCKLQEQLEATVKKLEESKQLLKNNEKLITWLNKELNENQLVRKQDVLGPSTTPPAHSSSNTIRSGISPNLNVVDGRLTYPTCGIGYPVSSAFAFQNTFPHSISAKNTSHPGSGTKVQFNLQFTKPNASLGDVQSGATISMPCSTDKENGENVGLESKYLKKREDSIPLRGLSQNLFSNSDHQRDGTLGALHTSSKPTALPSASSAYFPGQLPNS
Sequence of UniProt Q9BWF3 (Q9BWF3 whole entry, looked up): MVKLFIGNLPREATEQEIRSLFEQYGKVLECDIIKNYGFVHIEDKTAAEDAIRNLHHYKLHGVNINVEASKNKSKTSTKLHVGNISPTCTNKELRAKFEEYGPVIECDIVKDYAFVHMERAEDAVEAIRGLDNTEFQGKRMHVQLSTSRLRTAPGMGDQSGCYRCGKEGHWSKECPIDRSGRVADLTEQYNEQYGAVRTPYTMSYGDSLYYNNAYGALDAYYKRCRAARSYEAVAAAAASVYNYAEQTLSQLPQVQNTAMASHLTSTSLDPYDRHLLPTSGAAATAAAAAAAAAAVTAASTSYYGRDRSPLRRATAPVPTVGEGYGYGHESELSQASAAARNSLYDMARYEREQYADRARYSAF
Sequence of UniProt P40937 (P40937 whole entry, looked up): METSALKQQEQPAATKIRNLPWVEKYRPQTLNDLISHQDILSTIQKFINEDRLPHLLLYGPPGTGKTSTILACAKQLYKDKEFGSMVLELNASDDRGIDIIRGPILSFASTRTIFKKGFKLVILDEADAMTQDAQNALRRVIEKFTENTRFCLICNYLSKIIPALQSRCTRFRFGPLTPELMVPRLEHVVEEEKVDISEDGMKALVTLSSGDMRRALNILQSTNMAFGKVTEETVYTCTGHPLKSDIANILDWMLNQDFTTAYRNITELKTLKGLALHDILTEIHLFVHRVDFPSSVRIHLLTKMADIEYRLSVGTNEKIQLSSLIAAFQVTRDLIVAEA
Sequence of UniProt O43502 (O43502 whole entry, looked up): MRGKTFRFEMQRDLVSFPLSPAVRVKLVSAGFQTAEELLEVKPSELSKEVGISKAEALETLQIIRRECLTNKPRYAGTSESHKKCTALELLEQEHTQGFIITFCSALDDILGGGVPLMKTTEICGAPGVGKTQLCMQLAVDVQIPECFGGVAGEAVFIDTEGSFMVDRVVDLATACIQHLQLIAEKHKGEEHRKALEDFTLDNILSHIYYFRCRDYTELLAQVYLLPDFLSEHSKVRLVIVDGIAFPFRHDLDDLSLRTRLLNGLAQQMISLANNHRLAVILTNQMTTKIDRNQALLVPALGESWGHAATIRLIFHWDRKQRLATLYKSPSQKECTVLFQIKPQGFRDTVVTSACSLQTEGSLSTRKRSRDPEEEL

Row | Target | log2 fold change (vemurafenib) | log2 fold change [1] | log2 fold change (barasertib) | log2 fold change [2] | log2 fold change (volasertib) | log2 fold change [3] | log2 fold change [4] | log2 fold change [5] | log2 fold change (saracatinib) | log2 fold change (sotrastaurin) | log2 fold change (alvocidib) | log2 fold change (Tubastatin A) | log2 fold change [6] | log2 fold change (defactinib) | log2 fold change [7] | log2 fold change (encorafenib) | log2 fold change [8] | log2 fold change (alisertib) | log2 fold change [9] | log2 fold change (gefitinib)
1 | RHOA (UniProt P61586) | 0.003 | -0.005 | -0.07 | 0.069 | 0.009 | 0.042 | 0.45 (active) | -0.06 | 0.009 | 0 | 0.093 | -0.078 | 0.087 | -0.029 | -0.003 | -0.042 | -0.046 | 0.072 | 0.029 | 0.078
2 | SDHA (UniProt P31040) | 0.042 | 0.018 | -0.032 | -0.004 | 0.002 | -0.003 | -0.022 | 0.02 | -0.02 | 0.005 | -0.004 | -0.012 | 0 | -0.04 | 0.002 | -0.023 | -0.04 | -0.023 | -0.014 | -0.031
3 | RAC2 (UniProt P15153) | 0.028 | 0.034 | 0.054 | 0.049 | -0.071 | -0.001 | -0.011 | 0.008 | 0.045 | -0.058 | 0.047 | -0.086 | 0.082 | 0.007 | 0.06 | -0.022 | -0.001 | 0.051 | 0.056 | 0.016
4 | SEC24D isoform 2 (UniProt O94855) | -0.039 | 0.027 | -0.002 | -0.032 | -0.032 | -0.011 | -0.001 | -0.009 | 0.005 | -0.025 | -0.012 | -0.018 | 0.002 | 0.012 | -0.008 | 0.029 | -0.163 | 0.005 | 0.006 | 0.006
5 | RASA2 (UniProt Q15283) | 0.069 | 0.025 | -0.02 | -0.055 | -0.018 | 0.02 | -0.028 | -0.013 | 0.068 | -0.017 | 0 | -0.078 | 0.019 | 0.053 | -0.064 | -0.059 | 0.113 | -0.003 | -0.008 | -0.003
6 | RAD51C (UniProt O43502) | -0.067 | -0.01 | -0.011 | -0.017 | 0.046 | -0.038 | -0.027 | 0.027 | 0.01 | 0.027 | 0.061 | -0.081 | 0.002 | 0.035 | 0.072 | -0.058 | 0.004 | -0.005 | 0.047 | -0.016
7 | SAMHD1 (UniProt Q9Y3Z3) | 0.034 | 0.045 | 0.007 | -0.032 | -0.037 | 0.068 | -0.096 | 0.079 | -0.052 | 0.032 | -0.019 | -0.072 | 0.041 | -0.021 | -0.015 | 0 | 0.099 | -0.013 | 0.02 | 0.044
8 | SASS6 (UniProt Q6UVJ0) | 0.042 | -0.024 | -0.016 | 0.039 | -0.024 | 0.024 | 0.154 | -0.047 | 0.059 | -0.02 | 0.051 | -0.104 | 0.018 | 0.03 | -0.002 | 0.053 | 0.085 | -0.019 | 0.005 | 0.001
9 | RBM4 (UniProt Q9BWF3) | -0.013 | -0.042 | 0.023 | -0.053 | -0.032 | 0.045 | 0.344 (active) | -0.044 | -0.013 | -0.015 | 0.16 | -0.168 | 0.013 | -0.011 | -0.088 | 0.089 | -0.066 | 0.037 | 0.006 | -0.004
10 | ROCK1 (UniProt Q13464) | 0.014 | 0.004 | 0.004 | 0.018 | -0.045 | 0.001 | -0.017 | 0.025 | -0.017 | 0.015 | 0.004 | 0.013 | -0.029 | -0.02 | 0.039 | -0.004 | -0.019 | -0.045 | 0.022 | -0.004
11 | SCD (UniProt O00767) | -0.03 | 0.111 | 0.042 | 0.006 | 0.098 | -0.082 | -0.504 (active) | 0.212 | 0.071 | 0.084 | -0.138 | -0.015 | -0.014 | -0.02 | -0.091 | -0.097 | 0.076 | 0.006 | 0.004 | 0.011
12 | RAP1GAP isoform 4 (UniProt P47736) | 0.009 | 0.055 | 0.008 | 0.044 | -0.075 | 0.003 | -0.038 | 0.02 | 0.06 | 0.029 | 0.01 | -0.138 | 0.06 | 0.012 | -0.027 | 0.022 | 0.01 | 0.024 | 0.008 | 0.026
13 | RFC5 (UniProt P40937) | 0.034 | -0.003 | -0.017 | -0.039 | -0.079 | 0.022 | 0.137 | 0.005 | 0.008 | 0.043 | 0.004 | -0.203 | 0.003 | 0.008 | -0.004 | 0.051 | 0.148 | -0.006 | -0.003 | 0
14 | RTN4IP1 (UniProt Q8WWV3) | -0.02 | 0.047 | -0.049 | -0.018 | -0.014 | -0.007 | 0.058 | -0.106 | -0.048 | 0.015 | 0.042 | -0.079 | 0.036 | -0.014 | 0 | -0.021 | 0.003 | -0.111 | 0.019 | 0.196
15 | RAB3IL1 (UniProt E9PK89) | -0.154 | 0.031 | -0.001 | -0.079 | 0.031 | -0.054 | 0.026 | -0.047 | -0.043 | -0.013 | -0.008 | -0.025 | 0.023 | 0.123 | 0.005 | 0.047 | 0.024 | 0.032 | -0.07 | 0
16 | RPL37A (UniProt P61513) | 0.003 | -0.002 | -0.013 | -0.01 | -0.015 | -0.044 | 0.371 (active) | -0.158 | -0.035 | -0.138 | 0.159 | 0.024 | 0.022 | -0.045 | 0.161 | 0.004 | 0.021 | -0.006 | 0.004 | -0.064
